From PubChem BioAssay AID1159580 (chemical genetic matrix, 2015)
Hit rate of the full screen: of about 5,500 compounds, about 2,000 (36%) were called active. Roughly 18% stayed inconclusive and do not appear here. Rule as the data show it: active = normalized growth mostly below about 0.91 (no sharp cut-off); inconclusive = no clear call, values can overlap the other calls; inactive = mostly above about 0.92. This is one part of the list.

Assay: chemical genetic growth profiling, strain panel (AID 1159580);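 also: tested at 20 µM; growth read once vehicle control cultures reached saturation at 30 °C; 1 = growth at the plate median or of vehicle wells; lower values mean less growth of the strain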
Details: growth OD

Measured: normalized growth

COC1=CC(=O)C=C(OC)C1=O
inactive: S. cerevisiae deletion strains, locus YKL009W, strain mrt4, stronger effect = lower value 0.956 | S. cerevisiae deletion strains, locus YKL068W, stronger effect = lower value 0.972 | S. cerevisiae deletion strains, locus YKL085W, strain MDH1 (second series), stronger effect = lower value 0.981 | S. cerevisiae deletion strains, locus YKL085W, strain MDH1, stronger effect = lower value 0.981 | S. cerevisiae deletion strains, locus YKL160W, strain elf1, stronger effect = lower value 0.971 | S. cerevisiae deletion strains, locus YKL190W, strain CNB1, stronger effect = lower value 0.989 | S. cerevisiae deletion strains, locus YKR001C, strain vps1, stronger effect = lower value 0.995 | S. cerevisiae deletion strains, locus YKR026C, strain gcn3, stronger effect = lower value 0.995 | S. cerevisiae deletion strains, locus YKR091W, strain srl3, stronger effect = lower value 1 | S. cerevisiae deletion strains, locus YLL001W, strain dnm1, stronger effect = lower value 0.996 | S. cerevisiae deletion strains, locus YLL026W, stronger effect = lower value 0.991 | S. cerevisiae deletion strains, locus YLL041C, strain sdh2, stronger effect = lower value 1.01 | S. cerevisiae deletion strains, locus YLR027C, strain aat2, stronger effect = lower value 0.997 | S. cerevisiae deletion strains, locus YLR039C, strain RIC1, stronger effect = lower value 0.981 | S. cerevisiae deletion strains, locus YLR058C, strain SHM2, stronger effect = lower value 0.988 | S. cerevisiae deletion strains, locus YLR102C, strain apc9, stronger effect = lower value 0.982 | S. cerevisiae deletion strains, locus YLR113W, strain HOG1, stronger effect = lower value 0.998 | S. cerevisiae deletion strains, locus YLR221C, strain rsa3, stronger effect = lower value 1 | S. cerevisiae deletion strains, locus YLR258W, strain gsy2, stronger effect = lower value 0.997 | S. cerevisiae deletion strains, locus YLR262C, strain YPT6 (second series), stronger effect = lower value 0.946 | S. cerevisiae deletion strains, locus YLR262C, strain YPT6, stronger effect = lower value 0.967 | S. cerevisiae deletion strains, locus YLR268W, strain sec22, stronger effect = lower value 0.989 | S. cerevisiae deletion strains, locus YLR320W, strain mms22, stronger effect = lower value 0.955 | S. cerevisiae deletion strains, locus YLR330W, strain CHS5, stronger effect = lower value 0.997 | S. cerevisiae deletion strains, locus YLR342W, strain FKS1 (second series), stronger effect = lower value 1.02 | S. cerevisiae deletion strains, locus YLR342W, strain FKS1, stronger effect = lower value 0.976 | S. cerevisiae deletion strains, locus YLR357W, strain rsc2, stronger effect = lower value 0.99 | S. cerevisiae deletion strains, locus YLR370C, strain arc18, stronger effect = lower value 1.01 | S. cerevisiae deletion strains, locus YLR371W, strain rom2, stronger effect = lower value 0.989 | S. cerevisiae deletion strains, locus YLR384C, strain iki3, stronger effect = lower value 0.986 | S. cerevisiae deletion strains, locus YLR418C, strain cdc73, stronger effect = lower value 0.999 | S. cerevisiae deletion strains, locus YML016C, strain PPZ1, stronger effect = lower value 0.994 | S. cerevisiae deletion strains, locus YML032C, strain rad52, stronger effect = lower value 0.973 | S. cerevisiae deletion strains, locus YML120C, strain ndi1, stronger effect = lower value 1.01 | S. cerevisiae deletion strains, locus YML124C, strain tub3, stronger effect = lower value 0.987 | S. cerevisiae deletion strains, locus YMR058W, strain fet3, stronger effect = lower value 1.02 | S. cerevisiae deletion strains, locus YMR078C, strain ctf18, stronger effect = lower value 0.999 | S. cerevisiae deletion strains, locus YMR125W, strain sto1, stronger effect = lower value 1.02 | S. cerevisiae deletion strains, locus YMR129W, stronger effect = lower value 0.999 | S. cerevisiae deletion strains, locus YMR205C, strain PFK2, stronger effect = lower value 0.983 | S. cerevisiae deletion strains, locus YMR223W, strain ubp8, stronger effect = lower value 0.993 | S. cerevisiae deletion strains, locus YMR231W, strain pep5, stronger effect = lower value 1.01 | S. cerevisiae deletion strains, locus YMR307W, strain GAS1, stronger effect = lower value 1.12 | S. cerevisiae deletion strains, locus YNL067W, strain RPL9B, stronger effect = lower value 0.997 | S. cerevisiae deletion strains, locus YNL071W, strain lat1, stronger effect = lower value 0.989 | S. cerevisiae deletion strains, locus YNL183C, strain NPR1, stronger effect = lower value 0.95 | S. cerevisiae deletion strains, locus YNL209W, strain ssb2, stronger effect = lower value 0.996 | S. cerevisiae deletion strains, locus YNL233W, strain BNI4, stronger effect = lower value 1.02 | S. cerevisiae deletion strains, locus YNL248C, strain rpa49, stronger effect = lower value 1.01 | S. cerevisiae deletion strains, locus YNL250W, strain rad50, stronger effect = lower value 0.987 | S. cerevisiae deletion strains, locus YNL271C, strain bni1, stronger effect = lower value 0.99 | S. cerevisiae deletion strains, locus YNL298W, strain CLA4, stronger effect = lower value 0.999 | S. cerevisiae deletion strains, locus YNL307C, strain MCK1, stronger effect = lower value 0.992 | S. cerevisiae deletion strains, locus YNL322C, strain KRE1 (second series), stronger effect = lower value 0.996 | S. cerevisiae deletion strains, locus YNL322C, strain KRE1, stronger effect = lower value 0.993 | S. cerevisiae deletion strains, locus YNR049C, strain mso1, stronger effect = lower value 1 | S. cerevisiae deletion strains, locus YNR052C, strain pop2, stronger effect = lower value 1.01 | S. cerevisiae deletion strains, locus YOL006C, strain TOP1, stronger effect = lower value 1.17 | S. cerevisiae deletion strains, locus YOL012C, strain htz1 0.746 | S. cerevisiae deletion strains, locus YOL147C, strain pex11, stronger effect = lower value 0.988 | S. cerevisiae deletion strains, locus YOR001W, strain rrp6, stronger effect = lower value 1 | S. cerevisiae deletion strains, locus YOR061W, strain CKA2, stronger effect = lower value 0.965 | S. cerevisiae deletion strains, locus YOR069W, strain VPS5, stronger effect = lower value 0.991 | S. cerevisiae deletion strains, locus YOR070C, strain gyp1, stronger effect = lower value 0.996 | S. cerevisiae deletion strains, locus YOR080W, strain dia2, stronger effect = lower value 1.01 | S. cerevisiae deletion strains, locus YOR083W, strain WHI5, stronger effect = lower value 0.927 | S. cerevisiae deletion strains, locus YOR106W, strain vam3, stronger effect = lower value 0.97 | S. cerevisiae deletion strains, locus YOR136W, strain idh2, stronger effect = lower value 0.972 | S. cerevisiae deletion strains, locus YOR144C, strain elg1, stronger effect = lower value 0.994 | S. cerevisiae deletion strains, locus YOR184W, strain ser1, stronger effect = lower value 0.982 | S. cerevisiae deletion strains, locus YOR231W, strain MKK1, stronger effect = lower value 1.01 | S. cerevisiae deletion strains, locus YOR265W, strain rbl2, stronger effect = lower value 0.994 | S. cerevisiae deletion strains, locus YOR270C, strain vph1, stronger effect = lower value 0.94 | S. cerevisiae deletion strains, locus YOR290C, strain snf2, stronger effect = lower value 0.991 | S. cerevisiae deletion strains, locus YOR316C, strain cot1, stronger effect = lower value 0.986 | S. cerevisiae deletion strains, locus YPL051W, strain arl3, stronger effect = lower value 0.998 | S. cerevisiae deletion strains, locus YPL055C, strain LGE1, stronger effect = lower value 1.04 | S. cerevisiae deletion strains, locus YPL078C, strain atp4, stronger effect = lower value 0.962 | S. cerevisiae deletion strains, locus YPL106C, strain sse1, stronger effect = lower value 0.994 | S. cerevisiae deletion strains, locus YPL240C, strain hsp82, stronger effect = lower value 0.991 | S. cerevisiae deletion strains, locus YPL241C, strain CIN2, stronger effect = lower value 0.986 | S. cerevisiae deletion strains, locus YPL256C, strain CLN2, stronger effect = lower value 1.01 | S. cerevisiae deletion strains, locus YPR119W, strain clb2, stronger effect = lower value 0.981 | S. cerevisiae deletion strains, locus YPR141C, strain kar3, stronger effect = lower value 0.983 | S. cerevisiae deletion strains, locus YPR163C, strain tif3, stronger effect = lower value 1 | S. cerevisiae deletion strains, locus YPR167C, strain met16, stronger effect = lower value 0.976 | S. cerevisiae deletion strains, strain wtn01, stronger effect = lower value 0.981 | S. cerevisiae strains, strain wild type, stronger effect = lower value 1
